The whole screen tested about 16,000 compounds, of which about 5,700 (36%) were called active. Another 24% or so got no clear call; they are omitted. The list shows a part of the results. Values without a mark were called inactive. The call rests on the fitted dose curve; in most records, active means well fitted curve in the direction sought with a large enough effect; inconclusive means small, poorly fitted or top-dose-only effect, or effect the other way; inactive means no such curve, though single readings can be large or run the other way.
Molecular target: Cytochrome P450 1A2 (Homo sapiens) (UniProt P05177)
Test: Cytochrome panel assay with activity outcomes
Settings: recombinant CYP, pro-luciferin dealkylation, luminescence, p450-cyp1a2; series mostly up to 57.1 µM; activity, negative = inhibition: at the top concentration
On the % scale 0 is the no-effect control and ±100 the full control effect.

Sequence of Cytochrome P450 1A2 (Homo sapiens) (P05177 whole entry, looked up): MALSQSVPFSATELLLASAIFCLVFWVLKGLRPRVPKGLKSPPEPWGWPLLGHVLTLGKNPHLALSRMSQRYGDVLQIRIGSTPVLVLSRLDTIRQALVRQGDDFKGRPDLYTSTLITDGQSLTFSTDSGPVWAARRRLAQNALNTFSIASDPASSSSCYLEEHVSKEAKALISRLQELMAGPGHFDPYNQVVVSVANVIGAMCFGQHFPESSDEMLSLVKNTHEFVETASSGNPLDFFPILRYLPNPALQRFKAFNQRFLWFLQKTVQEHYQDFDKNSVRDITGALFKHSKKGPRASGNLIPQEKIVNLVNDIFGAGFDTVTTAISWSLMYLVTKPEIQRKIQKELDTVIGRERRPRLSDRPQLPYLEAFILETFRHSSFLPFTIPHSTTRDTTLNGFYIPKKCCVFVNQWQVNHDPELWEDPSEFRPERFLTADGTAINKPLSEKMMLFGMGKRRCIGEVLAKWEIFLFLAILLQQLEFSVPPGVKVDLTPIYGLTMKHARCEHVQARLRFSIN

Row | Compound | activity, negative = inhibition | AC50
1 | Cn1sc(NC(=O)c2ccccc2)nc1=O | -23% | 
2 | C[C@@]12CCC(=O)C=C1CC[C@H]1[C@@H]2[C@@H](O)C[C@]2(C)[C@@H]1CC[C@@]2(O)C(=O)CO | -23.6% [at 11.4 µM] | 
3 | OC(COCC1COc2ccccc2O1)CN1CCN(c2ccccc2F)CC1 (stereo not drawn) | -22.8% | 
4 | COCCCNC(=O)/C=C/c1ccc(Cl)cc1 |  | 7.08 µM (active)
5 | c1ccc2cc(-c3cc(-c4cc(-c5ccc6ccccc6c5)on4)no3)ccc2c1 |  | 1.58 µM (active)
6 | O=C(N=NC(=O)c1ccc2c(O)n(C3CCCCC3)c(O)c2c1)c1cccnc1 | 20.1% | 
7 | CCOC(=O)C1=NO[C@@]2(C=C(Br)C3(OCCCO3)[C@H]3O[C@H]32)C1 | 1.82% [at 11.4 µM] | 
8 | CC1(C)CC(=O)C2=C(C1)N(Cc1ccccc1)C(=O)C2(O)C(F)(F)F (stereo not drawn) |  | inactive
9 | NCCSCCC(=O)O | -2.89% [at 11.4 µM] | 
10 | NC(=O)c1csc(-c2ccc(CO)o2)n1 | -13.1% [at 11.4 µM] | 
11 | CCOC(=O)c1c(NC(=O)c2c(Br)cnn2C)c(C#N)nn1-c1ccccc1 |  | 0.631 µM (active)
12 | COc1ccc(S(=O)(=O)NCc2ccc(C(=O)N3CCN(c4ccccn4)CC3)cc2)cc1 | -28.2% | 
13 | COc1ccc(C(=O)N2CCC3(CC2)CN(C(=O)Nc2cccc(C#N)c2)C3)cc1 | -4.75% | 
14 | CCOC(=O)C1CCCN(C(=O)/C=C/c2cccc([N+](=O)[O-])c2)C1 (stereo not drawn) |  | 11.2 µM (active)
15 | C[C@@H]1CN(CCCn2c3ccccc3c3ccccc32)C[C@H](C)N1 |  | 0.794 µM (active)
16 | COc1cc2nc3c(c([Si](C)(C)C(C)(C)C)c2cc1OC)Cn1c-3cccc1=O |  | 5.01 µM (active)
17 | Cc1ccc(C(=O)NNC(=O)CSc2nnc(-c3ccncc3)n2-c2ccc(C)cc2)cc1 | -28.8% | 
18 | Cc1nn(-c2ccc(F)cc2)c(C)c1NS(=O)(=O)c1ccc2ccccc2c1 |  | 15.8 µM (active)
19 | CCOC(=O)c1c(C)nc2c(c1-c1ccccc1)C(=O)CC(C)(C)C2 |  | 14.1 µM (active)
20 | COc1ccc(/C=N/NC(=O)c2cccc([N+](=O)[O-])c2)cc1OS(=O)(=O)c1ccc(C)cc1 | -9.99% | 
21 | O=C(NCCCN1CCOCC1)c1cc2c(s1)CSC2 | -28.3% | 
22 | O=C(Nc1ncc(Cc2cccc(Cl)c2)s1)c1cccs1 |  | 1.58 µM (active)
23 | CO[C@H]1C[C@@H]2C[C@H](O)C[C@@H](CC(=O)O[C@@H](/C=C\CC(C)C)C[C@@H]3CC[C@H](C)[C@@H](C1)O3)O2 | -2.91% [at 11.4 µM] | 
24 | CN1C(=O)C[C@H](c2ccccc2)C1=O | -13.8% [at 25.6 µM] | 

Row | Compound | activity, negative = inhibition | AC50
25 | CCOC(=O)C1=C(c2ccccc2)N=c2s/c(=C\c3ccco3)c(=O)n2C1c1cccs1 (stereo not drawn) |  | 6.31 µM (active)
26 | Cc1cccc(NC(=S)N/N=C/c2ccc([N+](=O)[O-])s2)c1 |  | 1.41 µM (active)
27 | C=CC[C@@H]1C=C[C@@H](O/N=C\c2ccc(C(=O)N3[C@H](c4ccc(C)cc4)[C@@H](C)CC[C@H]3C(=O)OC)cc2)[C@@H](CO)O1 | -12.6% [at 11.4 µM] | 
28 | Cc1c(/N=C/c2ccco2)n(Cc2ccccc2)c2ccccc12 |  | 1.12 µM (active)
29 | O=C(CCn1nc(-c2ccc(Cl)cc2)ccc1=O)N1CCOCC1 | -24% | 
30 | COc1ccccc1/C=C/C=N/N1CCN(Cc2cccc3ccccc23)CC1 |  | 7.08 µM (active)
31 | Cc1nc2cncnc2n(Cc2ccccc2)c1=O |  | 12.6 µM (active)
32 | Cc1ccc(CNC(=O)CCNS(=O)(=O)c2ccc3c(c2)c(=O)n(C)c(=O)n3C)cc1 | 15.7% | 
33 | CC1(C)S[C@@H]2[C@H](NC(=O)[C@H](C(=O)O)c3ccsc3)C(=O)N2[C@H]1C(=O)O | -3.26% [at 25.6 µM] | 
34 | O=C(O)C[C@H](NC(=O)CP(=O)(O)O)C(=O)O.[NH-][C@@H]1CCCC[C@@H]1[NH-].[Pt] | -15.5% [at 11.4 µM] | 
35 | CCNc1nc(NCC)nc(ON=C(C)C)n1 |  | 14.1 µM (active)
36 | O=C(Nc1ccc(N2CCCCC2)cc1)c1cncc(Br)c1 |  | 4.47 µM (active)
37 | CC(C)(C)N1C(=O)[C@H]2[C@@H]3[C@H](O)C=CC(=O)[C@H]3CC[C@H]2C1=O | -5.4% [at 11.4 µM] | 
38 | COc1ccccc1CNc1ncnc2ccc(-c3ccc4c(c3)OCO4)cc12 |  | 0.794 µM (active)
39 | C[C@@H](N=C(N)N)C(=O)O | -4.5% [at 11.4 µM] | 
40 | CN(C)C(=O)CCc1nc(-c2ccc(C(C)(C)C)cc2)no1 |  | 6.31 µM (active)
41 | CC(C)NC(=O)N1CC[C@@]2(CCCN(C(=O)c3cccn3C)C2)C1 | 1.6% | 
42 | COC(=O)[C@@H]1C[C@H]1[C@@H](NC(=O)c1cccnc1)c1ccccc1 |  | 12.6 µM (active)
43 | CCCNC(=O)OC[C@@H]1O[C@H](CCO/N=C(\C)CCN2CCc3nc(CC)c(CC)cc3C2)C=C[C@@H]1Oc1ccc(OC)cc1 | -0.5% [at 11.4 µM] | 
44 | COc1ccc(O)c(/C=N/NC(=O)c2ccc(OCc3cccc(Br)c3)cc2)c1 |  | 11.2 µM (active)
45 | O=c1nc(N2CCOCC2)ccn1-c1nc(-c2ccccc2)oc1-c1ccccc1 | -15.5% | 
46 | CC(C)(C)C(=O)N1CCc2cc(-c3csc(N)n3)ccc21 |  | 7.08 µM (active)
47 | NC(N)=Nc1ccc(-c2ccc(N=C(N)N)cc2)cc1 | -1.39% [at 11.4 µM] | 
48 | CCC[C@H]1C(=O)N2C(N(C)C)=Nc3ccc(C)cc3N2C1=O |  | 1.58 µM (active)

Row | Compound | activity, negative = inhibition | AC50
49 | Cc1cc(C)n(-c2nc(Nc3ccccc3C)nc(-n3nc(C)cc3C)n2)n1 | -29.6% | 
50 | CC(=O)NNC(=O)CCC(=O)Nc1ccccc1 | -3.3% | 
51 | N#CC(c1ccccn1)(c1ncc(C(F)(F)F)cc1Cl)N1CCOCC1 (stereo not drawn) | 4.97% | 
52 | O=C(Nc1ccccc1)[C@@]12C[C@@H]1/C(=N/O)c1ccccc1O2 |  | 2.51 µM (active)
53 | COCCNc1ccnc(-c2ccccc2C)n1 |  | 12.6 µM (active)
54 | O=C(NC(NCc1ccccc1)C(Cl)(Cl)Cl)c1cccnc1 (stereo not drawn) | -6.61% | 
55 | Cc1ccc(-c2ccc(/C=N\NC(=O)c3cc4c(ccc5ccccc54)o3)o2)cc1[N+](=O)[O-] |  | 22.4 µM (active)
56 | CCOC(=O)C(C)n1cnc2c(oc3ccccc32)c1=O (stereo not drawn) |  | 5.62 µM (active)
57 | O=C(CSc1nnc2c(n1)[nH]c1ccc(F)cc12)OCc1ccccc1 |  | 0.501 µM (active)
58 | CN(C)c1ncc2nc(-c3ccccc3)c(=O)n(CCc3ccccc3)c2n1 |  | 20 µM (active)
59 | O=C(O)[C@H](CCc1ccccc1)N1C(=O)c2ccccc2C1=O | -9.63% [at 2.29 µM] | 
60 | Cc1ccc(C(=O)N/N=C/c2ccc([N+](=O)[O-])s2)cc1 |  | 2.82 µM (active)
61 | CCOc1ccc(C(=O)Nc2ccccc2N2CCCC2)cc1 |  | 2.82 µM (active)
62 | O=c1c(Cl)c(N2CCN(S(=O)(=O)c3ccc(F)cc3)CC2)cnn1-c1cccc(Cl)c1 | -4.11% | 
63 | CSc1cccc(NC(=O)Nc2ccc(Cl)cc2)c1 |  | 5.01 µM (active)
64 | CCCCCCCNS(=O)(=O)c1cccc2c(Cl)cccc12 |  | 6.31 µM (active)
65 | O=S(=O)(c1cnccc1N1CCN(/N=C/c2ccccc2)CC1)N1CCCCC1 | -18.1% | 
66 | C[N+]1(C)CCC(=C(c2ccccc2)c2ccccc2)CC1 | -2.16% [at 25.6 µM] | 
67 | COc1cccc2c(=O)c(C(=O)NCc3cccs3)c[nH]c12 |  | 0.631 µM (active)
68 | CCNc1nc(Sc2ccc(C)cc2)cc(C(F)(F)F)n1 |  | 3.16 µM (active)
69 | c1nc(NC2CCNCC2)c2cc(-c3ccc4c(c3)OCO4)ccc2n1 |  | 12.6 µM (active)
70 | COCC(=O)N1CCC2(CC1)CN(C(=O)Nc1cccc(F)c1)C2 | 2.7% | 
71 | COc1ccc(/C=N/NC(=O)c2cc(-c3ccc(C)cc3C)nc3ccccc23)cc1COC(C)=O | 6.8% | 
72 | CC(=O)Nc1nc(NC(C)=O)c2[nH]c(CO)nc2n1 | -14.4% [at 11.4 µM] | 

Row | Compound | activity, negative = inhibition | AC50
73 | Cc1ccc(S(=O)(=O)N2CCC(C(=O)NCc3cccnc3)CC2)cc1 | -1.53% | 
74 | CS(=O)(=O)N1CCC2(CCCN(C(=O)Nc3cccc(C#N)c3)C2)CC1 | 4.7% | 
75 | CC(C)[C@]1(Cl)CC[C@@H]2[C@]3(C)CCC[C@@](C)(C(=O)O)[C@H]3C[C@H](Cl)[C@@]2(Cl)[C@H]1Cl | -13% [at 11.4 µM] | 
76 | CN(C)c1oc(-c2ccccc2)nc1C#N |  | 3.16 µM (active)
77 | CC(C)NC[C@H](O)COc1cccc2ccccc12 |  | 0.2 µM (active)
78 | O=C(O)c1nnsc1-c1csnn1 | -3.7% [at 11.4 µM] | 
79 | CN(C)CCSCCO | -14.3% [at 2.29 µM] | 
80 | CC(C)N(CC(=O)O)CC(=O)O | -20.9% [at 11.4 µM] | 
81 | Cn1c(CCN2CCCCC2)nc2cc([N+](=O)[O-])ccc21 | -14.1% | 
82 | C/C(=N\NC(N)=O)c1ccc(Cl)cc1 |  | 3.16 µM (active)
83 | COc1ccc(-c2cc(C(=O)O)c3c(C)nn(-c4ccccn4)c3n2)cc1 | -1.78% | 
84 | Cc1c(NC(=O)Cn2ccc([N+](=O)[O-])n2)c(=O)n(-c2ccccc2)n1C | -9.17% | 
85 | O=C(c1cccc(F)c1)N1CCC2(CC1)CN(Cc1ccccc1)C2 | -5.98% | 
86 | Cc1nc2cnc(Oc3ccccc3)nc2n(C)c1=O |  | 12.6 µM (active)
87 | C[C@@H](CCc1ccccc1)NC[C@H](O)c1ccc(O)c(C(N)=O)c1 | -17.9% [at 25.6 µM] | 
88 | CCN1C(=O)[C@H]2[C@H]3[C@H](O)[C@H](O)C/C(=N/O[C@@H]4O[C@H](COC(C)=O)[C@@H](OC(C)=O)[C@H](OC(C)=O)[C@H]4OC(C)=O)[C@@H]3CC[C@@H]2C1=O | -2.53% [at 11.4 µM] | 
89 | Cc1ccc(NC2c3ncccc3C(=O)N2Cc2ccc(F)cc2)cc1 (stereo not drawn) |  | 11.2 µM (active)
90 | COCCNC(=O)C1CC(c2cccc(OC)c2)=NO1 (stereo not drawn) | -27.9% | 
91 | CC(C)c1ccccc1-n1c(SCC(=O)N2CCN(c3ccccc3)CC2)nnc1-c1cccnc1 | -23.2% | 
92 | CCOc1ccc(-n2c(SCC(=O)Nc3ccc4c(c3)OCCO4)nc3c(c2=O)SCC3)cc1 | -12.3% | 
93 | CNc1cc(NS(=O)(=O)c2ccc(N)cc2)nc(NC)n1 | -10.1% | 
